Laboratory results as given in PubChem BioAssay (Tox21).
Inconclusive results are not listed. A call without a number means that no potency is given here. Activity calls are given as the source filed them. The call rests on the fitted dose curve; in most records, active means well fitted activation curve with a large enough effect in the signal ratio in the repeat runs, with a control signal flat (not every such curve was filed as active); inconclusive means weak or mixed curves; inactive means flat fitted curve, though single readings scatter; the % refers to the signal ratio.

experiment: qHTS assay for small molecule activators of the heat shock response signaling pathway (AID 743210); conditions: HeLa HSE-bla reporter, beta-lactamase ratio, 5 h; series mostly up to 62.6 µM
Method in brief: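 Quantitative high-throughput format using an engineered HeLa line in which heat shock response elements drive beta-lactamase; after 5 h with compound, cells received a B/G FRET substrate and fluorescence was read.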

| SMILES | Potency |
| --- | --- |
| CC(=O)c1ccc[nH]1 | inactive |
| COc1ccc(C2C(=O)c3ccccc3C2=O)cc1 | inactive |
| O=C(O)c1cc(Cl)cc(Cl)c1O | inactive |
| CCOC(=O)C(C)O (centres undefined) | inactive |
| O=C(c1ccccc1)c1ccc(O)cc1 | inactive |
| O=C(Oc1ccccc1)c1ccc2ccccc2c1O | inactive |
| CC12CC3CC(C)(C1)CC(N)(C3)C2 | inactive |
| CCCOC(=O)c1c(Cl)c(Cl)c(Cl)c(Cl)c1C(=O)OCCC | inactive |
| NC(=O)c1ccccc1[N+](=O)[O-] | inactive |
| CCCCCCCCCCCCCC(=O)OCC(O)CO (centres undefined) | inactive |
| Cc1ccc(NC(=O)N(C)C)cc1NC(=O)N(C)C | inactive |
| CO[C@@H]1[C@@H](OC)[C@H](C)[C@@](O)(CC(=O)O)O[C@H]1[C@H](C)[C@H]1O[C@@]2(CC[C@@](C)([C@H]3CC[C@@](C)([C@@H]4O[C@@H]([C@H]5O[C@](C)(O)[C@H](C)C[C@@H]5C)C[C@@H]4OC4C[C@H](OC)[C@@H](OC)[C@H](C)O4)O3)O2)C[C@H](O)[C@H]1C (some centres undefined) | inactive |
| O=S(=O)(Cl)c1c(Cl)cccc1Cl | inactive |
| CCOC(=O)c1c(N)sc2c1CCN(Cc1ccccc1)C2 | inactive |
| CCOC(=O)c1ccc(NC(=O)CN2CCCCC2)cc1 | inactive |
| CC(=O)OC(C)C[N+](C)(C)C (centres undefined) | inactive |
| CCN(Cc1cccc(S(=O)(=O)O)c1)c1ccc(C(=C2C=CC(=[N+](CC)Cc3cccc(S(=O)(=O)O)c3)C=C2)c2ccc(O)cc2S(=O)(=O)[O-])cc1 | inactive |
| CC(C)(C(=O)c1cccnc1)c1cccnc1 | inactive |
| COc1cc(OC)c2ccc(=O)oc2c1 | inactive |
| CC(C)C(O)C(C)(C)CO (centres undefined) | inactive |
| COc1ccc(C(=O)NCc2ccc(OCCN(C)C)cc2)cc1OC | inactive |
| Cc1cc(CCC(=O)OCCOCCOCCOC(=O)CCc2cc(C)c(O)c(C(C)(C)C)c2)cc(C(C)(C)C)c1O | inactive |
| CC(CO)(CO)C(=O)O | inactive |
| CC(C)OC(=O)c1ccccc1C(=O)OC(C)C | inactive |
| COC(=O)C1=C(C)NC(C)=C(C(=O)OC(C)(C)CN(C)CCC(c2ccccc2)c2ccccc2)C1c1cccc([N+](=O)[O-])c1 (centres undefined) | inactive |
| CC1C(C)(C)C2=C(C(=O)CCC2)C1(C)C (centres undefined) | inactive |
| CC(CCc1ccc(O)cc1)NCCc1ccc(O)c(O)c1 (centres undefined) | inactive |
| COc1cc(NC(C)CCCN)c2ncccc2c1 (centres undefined) | inactive |
| CCN(CC)CCOc1ccccc1C(=O)CCc1ccccc1 | inactive |
